Bioassay records deposited in PubChem BioAssay by several laboratories.
Compounds with a hit are over-represented: about 3.1% of the library has one in this group of screens.
ATG4B inhibitor: blocks human ATG4B protease cleavage of LC3 substrate; 340,000 tested, 0.51% active; ATG4B cleavage of LC3-PLA2, NBD-HPC fluorescence, 1 h; inhibition, % at 8.33 µM; AID 504462; Q9Y4P1; in the data active means inhibition above about 40%
Target sequence (Q9Y4P1 whole entry, looked up): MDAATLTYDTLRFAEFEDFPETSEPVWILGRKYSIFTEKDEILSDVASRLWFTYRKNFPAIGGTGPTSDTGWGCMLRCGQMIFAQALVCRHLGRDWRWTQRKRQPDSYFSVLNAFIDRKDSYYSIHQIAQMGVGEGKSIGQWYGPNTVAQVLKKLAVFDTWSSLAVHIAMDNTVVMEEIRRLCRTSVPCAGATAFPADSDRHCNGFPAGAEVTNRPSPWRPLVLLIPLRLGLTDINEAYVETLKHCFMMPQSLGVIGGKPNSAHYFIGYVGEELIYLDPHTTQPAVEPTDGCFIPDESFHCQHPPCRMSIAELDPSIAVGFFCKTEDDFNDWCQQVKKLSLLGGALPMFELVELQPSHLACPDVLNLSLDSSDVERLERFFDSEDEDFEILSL
FAS-TE inh: FAS thioesterase (human) inhibition; P49327; recombinant FAS-TE, OMFH fluorogenic substrate, fluorescence endpoint; inhibition, % at 15 µM; 360,000 tested, 0.67% active; AID 602261;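 active means compounds whose normalised, plate-corrected inhibition of enzyme fluorescence in the single-dose primary screen is 50% or more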
SUMO Mot1 rescue: blocks SUMOylation pathway, rescuing yeast Mot1-301 growth; growth rescue, % at 18.8 µM; 320,000 tested, 1% active; AID 2716; S. cerevisiae Mot1-301 growth rescue, ATP luminescence, 38.5C; percent above DMSO median, 100 means doubled;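 active means every valid replicate shows activation above 250% relative to neutral control wells; inactive means the rest, any valid replicate at or below 250%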
Calb FLC: affects C. albicans growth with fluconazole; C. albicans CaCi-2 (fluconazole-resistant clinical isolate) + fluconazole, Alamar Blue growth, 48 h; AID 1979; growth inhibition, % (test concentration not listed); 300,000 tested, 0.57% active;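 active means growth inhibition above about 58% in most replicates, limit read from the data, passing the limit was not always enough; inconclusive means exactly half the replicates above a set limit; inactive means most replicates below a set limit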;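 further: all wells also contain fluconazole at 8 µg/ml as a sub-toxic cotreatment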
NadD inh: NadD (S. aureus) enzyme inhibition | purified NadD enzyme, colorimetric absorbance read-out | inhibition, % at 20 µM | 360,000 tested, 0.78% active; in the data active means inhibition above about 26%
A number is an active result.

How did COc1ccc(-c2ccc3c(c2)C2CC3CCN2S(=O)(=O)c2ccccc2C)cc1 (configuration not stated) do in these assays?
ATG4B inhibitor: inactive; FAS-TE inh: inactive; NadD inh: inactive

Results for O=[N+]([O-])c1cc(F)cc(F)c1Nc1cc(F)cc(F)c1 ?
ATG4B inhibitor: inactive; FAS-TE inh: inactive; NadD inh: inactive

How did CC(C)=CCc1c(-c2ccc(O)cc2O)oc2c3c(cc(O)c2c1=O)OC(C)(C)C=C3 do in these assays?
ATG4B inhibitor: inactive; SUMO Mot1 rescue: inactive; Calb FLC: inactive

What do the screens show for `COCCN(C(=O)COC(=O)c1cc2ccccc2cc1OC)c1c(N)n(Cc2ccccc2)c(=O)[nH]c1=O`?
ATG4B inhibitor: inactive; FAS-TE inh: inactive; SUMO Mot1 rescue: inactive; Calb FLC: inactive; NadD inh: inactive

What do the screens show for `CC(C)Cn1c(N)c(C(=O)COC(=O)c2ccc(O)cc2O)c(=O)n(C)c1=O`?
ATG4B inhibitor: inactive; FAS-TE inh: inactive; SUMO Mot1 rescue: inactive; Calb FLC: inactive; NadD inh: inactive

How did CCc1ccc(/C=C/C(=O)c2cc(Br)ccc(=O)c2O)cc1 do in these assays?
ATG4B inhibitor: inactive; FAS-TE inh: inactive; SUMO Mot1 rescue: inactive; Calb FLC: 93.8; NadD inh: inactive

What do the screens show for `Cc1cc(C)n(-c2nc3ccccc3nc2N2CCN(S(=O)(=O)c3ccc4ccccc4c3)CC2)n1`?
ATG4B inhibitor: inactive; FAS-TE inh: 67; SUMO Mot1 rescue: inactive; Calb FLC: inactive; NadD inh: inactive

Results for O=C(O)c1ccc(NC(=O)c2ccccc2NC(=O)c2cccc(F)c2)cc1 ?
ATG4B inhibitor: inactive; FAS-TE inh: inactive; SUMO Mot1 rescue: inactive; Calb FLC: inactive; NadD inh: inactive

How did O=[N+]([O-])c1ccc(C(=Nc2cccc3ccccc23)N2CCOCC2)cc1 do in these assays?
ATG4B inhibitor: inactive; FAS-TE inh: inactive; SUMO Mot1 rescue: inactive; Calb FLC: 100; NadD inh: inactive

How did COC(=O)/C(=N\Nc1ccc(Cl)cc1)Sc1nnc(-c2ccc(OC)cc2)n1C do in these assays?
ATG4B inhibitor: inactive; FAS-TE inh: inactive; SUMO Mot1 rescue: inactive; Calb FLC: 84; NadD inh: inactive

How did CC12CCC(=O)N1C(C(=O)Nc1cc(Cl)ccc1N1CCOCC1)CS2 (configuration not stated) do in these assays?
ATG4B inhibitor: inactive; FAS-TE inh: inactive; SUMO Mot1 rescue: inactive; Calb FLC: inactive; NadD inh: inactive

What do the screens show for `O=C(c1ccc(Cl)c(S(=O)(=O)N2CCCCCC2)c1)N1CCCC1`?
ATG4B inhibitor: inactive; FAS-TE inh: inactive; SUMO Mot1 rescue: inactive; Calb FLC: inactive; NadD inh: inactive

What do the screens show for `CCc1ccc([C@@H]2CC=C(C(=O)O)[C@H](c3ccc(C)cc3)N2S(=O)(=O)c2ccc(C)cc2)cc1`?
ATG4B inhibitor: inactive; FAS-TE inh: inactive; NadD inh: inactive

Results for Cc1ccc(NS(=O)(=O)c2sc3ccc(Cl)cc3c2C)cc1 ?
ATG4B inhibitor: inactive; FAS-TE inh: inactive; SUMO Mot1 rescue: 665; Calb FLC: inactive; NadD inh: inactive

How did CCc1ccc(/C(C)=N\Nc2ccc([N+](=O)[O-])cc2)cc1 do in these assays?
ATG4B inhibitor: inactive; FAS-TE inh: inactive; SUMO Mot1 rescue: inactive; Calb FLC: 128.6; NadD inh: inactive

Results for Cn1c(=O)c2c(nc(N3CCCCCC3)n2CCSc2nc3ccccc3o2)n(C)c1=O ?
ATG4B inhibitor: inactive; FAS-TE inh: inactive; SUMO Mot1 rescue: 422.6; Calb FLC: inactive; NadD inh: inactive

Results for O=C(O)c1cc(-c2ccc(/C=N/Nc3ccc(Cl)cc3)o2)ccc1Cl ?
ATG4B inhibitor: inactive; FAS-TE inh: inactive; SUMO Mot1 rescue: 303.7; Calb FLC: inactive; NadD inh: inactive

Results for Cc1ccc(NC(=O)CCNS(=O)(=O)c2ccccc2F)cc1S(=O)(=O)N1CCOCC1 ?
ATG4B inhibitor: inactive; FAS-TE inh: inactive; SUMO Mot1 rescue: inactive; Calb FLC: inactive; NadD inh: inactive

How did CCOC(=O)[C@H]1[C@H]2COc3ccc(Cl)cc3[C@@H]2N2C(=O)c3cc(F)ccc3NC(=O)[C@@]12C do in these assays?
ATG4B inhibitor: inactive; FAS-TE inh: inactive; SUMO Mot1 rescue: inactive; NadD inh: inactive

Results for COc1ccc(-c2oc3ccccc3c2C#Cc2cncn2C)cc1 ?
ATG4B inhibitor: inactive; FAS-TE inh: inactive; SUMO Mot1 rescue: inactive; NadD inh: inactive

How did COc1ccc([C@@H]2C[C@H]3[C@@H](CN2S(=O)(=O)c2ccccc2)C(=O)C[C@@H](c2ccccc2)N3S(=O)(=O)c2ccc(C)cc2)cc1 do in these assays?
FAS-TE inh: inactive; NadD inh: inactive

What do the screens show for `Cc1ccc(C(=O)Oc2ccc(/C=C3\C(=N)N4N=C(N5CCOCC5)SC4=NC3=O)cc2)cc1`?
ATG4B inhibitor: inactive; FAS-TE inh: inactive; SUMO Mot1 rescue: inactive; Calb FLC: inactive; NadD inh: 40

Results for CCC(Oc1ccccc1)C(=O)Nc1ncc([N+](=O)[O-])s1 (configuration not stated) ?
ATG4B inhibitor: inactive; FAS-TE inh: inactive; SUMO Mot1 rescue: inactive; Calb FLC: 94; NadD inh: inactive

What do the screens show for `CCNC(=S)NNC(=O)c1cc(-c2cccc(OC)c2)nc2ccccc12`?
ATG4B inhibitor: inactive; FAS-TE inh: inactive; SUMO Mot1 rescue: inactive; Calb FLC: inactive; NadD inh: inactive

What do the screens show for `NS(=O)(=O)c1ccc2c(c1)C1C=CCC1C(C1CC=CCC1)N2` (configuration not stated)?
ATG4B inhibitor: inactive; FAS-TE inh: inactive; Calb FLC: inactive; NadD inh: 39

What do the screens show for `Cc1cc(N/N=C/c2c(O)ccc3ccccc23)nc(-c2ccccc2O)n1`?
ATG4B inhibitor: inactive; FAS-TE inh: inactive; SUMO Mot1 rescue: inactive; Calb FLC: 81.9; NadD inh: inactive

How did Nc1ccccc1N=Cc1ccc(-c2cccc(Cl)c2)o1 do in these assays?
ATG4B inhibitor: inactive; FAS-TE inh: inactive; SUMO Mot1 rescue: 444; Calb FLC: inactive; NadD inh: inactive

What do the screens show for `COc1ccc(C2=CC(=O)CC(c3ccc(OC)cc3)C2)cc1` (configuration not stated)?
ATG4B inhibitor: inactive; FAS-TE inh: inactive; SUMO Mot1 rescue: 673.2; Calb FLC: inactive; NadD inh: inactive

Results for CCC1=NN2C(=N)/C(=C\c3cccn3-c3ccc(Br)cc3)C(=O)N=C2S1 ?
ATG4B inhibitor: inactive; FAS-TE inh: inactive; Calb FLC: inactive; NadD inh: inactive

What do the screens show for `N#C/C(=C/c1ccc(N2CCCC2)c([N+](=O)[O-])c1)c1nc2ccccc2[nH]1`?
ATG4B inhibitor: inactive; FAS-TE inh: inactive; SUMO Mot1 rescue: inactive; Calb FLC: inactive; NadD inh: 35.8

What do the screens show for `Cc1cccc[n+]1CC(=O)c1ccc(NC(=O)c2ccccc2)cc1`?
ATG4B inhibitor: inactive; FAS-TE inh: inactive; SUMO Mot1 rescue: 317; Calb FLC: inactive; NadD inh: inactive

What do the screens show for `CC(C)CN(C(=O)COC(=O)CNC(=O)c1ccccc1F)C1CCS(=O)(=O)C1` (configuration not stated)?
ATG4B inhibitor: inactive; FAS-TE inh: inactive; Calb FLC: 107; NadD inh: inactive

Results for COc1cccc(/C=N/NC(=O)c2cc3cc([N+](=O)[O-])ccc3s2)c1O ?
ATG4B inhibitor: inactive; FAS-TE inh: inactive; SUMO Mot1 rescue: inactive; Calb FLC: inactive; NadD inh: 43.0

What do the screens show for `COc1ccccc1N1CCN(Cc2cc(Br)c(O)c3ncccc23)CC1`?
ATG4B inhibitor: inactive; FAS-TE inh: inactive; SUMO Mot1 rescue: inactive; Calb FLC: 88; NadD inh: inactive

Results for CSC1=NSC2=NC(=O)/C(=C\c3coc4ccccc4c3=O)C(=N)N12 ?
ATG4B inhibitor: inactive; FAS-TE inh: inactive; SUMO Mot1 rescue: inactive; NadD inh: inactive

What do the screens show for `CC(C)(C)OC(=O)NCCCCCNC(=O)c1[nH]cnc1C(=O)Nc1cc(Br)ccc1F`?
FAS-TE inh: inactive; NadD inh: inactive
